The list is not random: actives were taken first. Their share in the collection is about 3.8%.
TGFb SMAD3 inh: inhibitors of TGF-b signaling; HepG2 CAGA-GFP TGF-b/SMAD3 reporter, GFP fluorescence, 18 h; TGF-beta stimulated, 500 pg/mL final; Potency, µM (titrated, usually from 46.1 µM), actives largely listed as inhibitors; hit rate 1.2% among 410,000; note: nearly all actives have a fitted effect of over 65% in size
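Inhibition of TGF-beta-driven CAGA-GFP reporter expression in HEPG2 cells is measured by cellular GFP fluorescence after 18 h stimulation with 500 pg/mL recombinant TGF-beta in 1% FBS medium at 37 degrees C.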
HepG2 viability: HepG2 cytotoxicity, counter-screen for TGF-b inhibitors. hit rate 0.76% among 410,000. AID 588856. Potency, µM (doses to about 46.1 µM), hits mostly cytotoxic. HepG2 CAGA-GFP viability, ATP luminescence, 18 h
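CellTiter-Glo luminescence gave cytotoxicity after 18 hours at 37 degrees C. The cells were HepG2 CAGA-GFP in 1% FBS DMEM, stimulated with 500 pg/mL TGF-beta after compound addition. %Activity was normalised to no-cell wells (complete cell-killing) and DMSO (no toxicity), and curves were fitted and classified.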
ATXN2 expr inh: inhibitors of ATXN2 expression | AID 1745845 | HEK-293 ATXN2-luciferase reporter, luminescence, 24 h | hit rate 0.72% among 360,000 | Potency, µM (titrated, usually from 57 µM), usual class: inhibitors; note: nearly all actives have a fitted effect of over 55% in size
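ATXN2-luciferase reporter cells (luciferase flanked by upstream and downstream ATXN2 gene portions) were treated 24 h at 37 °C with compounds at up to 57 uM. SteadyGlo luminescence gave expression; GF-AFC fluorescence gave viability.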
ATXN viability: cell viability loss in ATXN counter-screen. S2 cells (HEK-293 line with an ATXN2-luciferase reporter) viability, CellTiter-Fluor protease fluorescence, 24 h. Potency, µM (series often up to 56.7 µM), actives largely listed as cytotoxic. hit rate 0.49% among 400,000; note: nearly all actives have a fitted effect of over 40% in size
HT1080 IDH1KD tx: toxicity to HT-1080 IDH1 knockdown cells (counter line). HT-1080 IDH1 knockdown viability, ATP luminescence, 48 h. Potency, µM (highest dose often 46.1 µM), actives largely listed as cytotoxic. hit rate 2% among 360,000
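In this qHTS, HT-1080 cells depleted of IDH1 are exposed for 48 h at 37 °C to compound titrations. Toxicity is scored from CellTiter-Glo luminescence, with DMSO as full viability and medium alone as none.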
HT1080NT lethal: kills 2HG-producing HT-1080-NT fibrosarcoma cells. HT-1080-NT fibrosarcoma viability, CellTiter-Glo ATP luminescence, 48 h. Potency, µM (titrated, usually from 46.1 µM), most hits filed as cytotoxic. hit rate 1.6% among 360,000. AID 686970;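 note: NT is the 2HG producing partner of a matched IDH1 knockdown line; nearly all actives have a fitted effect of over 55% in size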
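Toxicity toward the 2HG-producing NT line was scored as %Activity, normalised to DMSO and no-cell wells, from CellTiter-Glo luminescence after 48 hours' treatment.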
A number is an active result; 0 = inactive; ? = inconclusive; - = no result given; ! = not confirmed by another sample. Calls come from the whole dose curve; as a rule, active = well fitted curve in the direction sought with a large enough effect; inconclusive = small, poorly fitted or top-dose-only effect, or another doubt; inactive = no such curve, though single readings can be large; an effect the other way counts as inactive or inconclusive.

SMILES	TGFb SMAD3 inh	HepG2 viability	ATXN2 expr inh	ATXN viability	HT1080 IDH1KD tx	HT1080NT lethal
OC[C@@H]1[C@@H](c2ccc(Cl)cc2)C(c2ccccc2)=NN1c1ccccc1	?	0	?	-	?	?
COc1cccc(NC(=O)Nc2nc(SC)ns2)c1	?	0	0	0	?	?
N=c1c2c(n(Cc3ccc(Br)cc3)c3c1CCC3)CCCC2	?	0	?	0	18µM	21µM
c1ccc(C2C3=C(CCCC3)Nc3ncnn32)cc1 (stereo not drawn)	0	0	0	0	0	0
Nc1c(C(O)(C(F)(F)F)C(F)(F)F)cc(C(O)(C(F)(F)F)C(F)(F)F)c2ccccc12	11µM	18µM	?	?	23µM	21µM
Cc1c(OCC(=O)NC2CC(C)(C)NC(C)(C)C2)ccc2c1oc(=O)c1ccccc12	0	0	18µM	?	0	0
O=C(Nc1cccc(Br)c1)c1ccc(CN2CCc3ccccc3C2)cc1	?	0	0	0	?	16µM
CC1CC(C)CN(c2ccc([N+](=O)[O-])nc2)C1 (stereo not drawn)	0	0	0	12µM	0	0
COc1ccc(S(=O)(=O)N2CCC[C@H]2C(=O)N2CCC[C@H]2C(=O)NCc2ccc(F)cc2F)cc1C	-	-	?	25µM	?	?
O=C(CN(Cc1ccc(Br)cc1)S(=O)(=O)c1ccccc1)NCc1cccnc1	0	0	0	0	0	0
CCOC(=O)C(=Cc1ccc(-n2cncn2)cc1)C(=O)OCC	?	0	?	?	5.2µM	16µM
CC(C)c1ccc(NC(=O)c2ccc(-c3ccnn3C)c3ccoc23)cc1	0	0	?	?	18.4µM	14.6µM
COc1ccc(C2CC(c3ccccc3)=NN2C(=O)c2cccs2)cc1 (stereo not drawn)	0	0	0	0	?	?
COc1ccccc1NCC(=O)N/N=C/c1c(O)ccc2ccccc12	0	0	2.5µM	0	10µM	15µM
C/C(=N\NC(=O)C1CC1c1ccccc1)c1cccc([N+](=O)[O-])c1 (stereo not drawn)	11µM	0	0	0	0	0
O=C(N/N=C/c1ccc(-c2cccc(C(F)(F)F)c2)o1)c1ccccc1O	0	0	?	?	0	0
CC(C)[n+]1ccn(C2=C([O-])c3ccccc3C(=O)/C2=N\S(=O)(=O)c2ccccc2)c1	20µM	0	0	0	23µM	23µM
COc1ccc(S(=O)(=O)N2CCOc3ccccc32)cc1	0	0	0	0	13µM	?
CC1CCCCC1NC(=S)Nc1ccc(SC(F)F)cc1 (stereo not drawn)	?	0	?	?	?	?
CCN(CC)c1ccc(/C=C/c2cc(Cl)nc3ccccc23)cc1	0	0	-	-	-	-
COc1ccc(C(C)=O)cc1CSc1nc2ccccc2c(=O)n1-c1ccccc1	0	0	?	-	0	?
O=C(Nc1ccc([N+](=O)[O-])cc1)Nc1nc(-c2ccc(Cl)s2)cs1	?	10µM	7.9µM	14µM	7.3µM	6.5µM
Cc1ccc(NC2=NC3(CCCCC3)N=C(N)N2)c(C)c1	0	0	0	0	11µM	?
CC(=O)Nc1cc(C(=O)N2CC3(C)CC2CC(C)(C)C3)cc2ncn(CCc3ccccn3)c12 (stereo not drawn)	-	-	-	0	-	-
Cc1[nH]n(-c2ccccc2)c(=O)c1/C=N/NC(=O)c1cccc(F)c1	?	16µM	-	?	7.3µM	10µM
SMILES	TGFb SMAD3 inh	HepG2 viability	ATXN2 expr inh	ATXN viability	HT1080 IDH1KD tx	HT1080NT lethal
COc1cccc(CNC(=O)Cn2c(=O)oc3cc(S(=O)(=O)N4CCCC4)ccc32)c1	0	0	0	0	-	-
Cc1ccc(Cc2c(-c3ccc(Cl)cc3)nc3c(C)cc(Br)cn23)cc1	?	0	0	0	16µM	?
Cc1ccc(C(=O)NC(=S)N2CCN(C)CC2)cc1	0	10µM	0	0	0	0
CN(Cc1ccon1)C(=O)c1cnn(-c2ncc3c(n2)-c2ccccc2CCC3)c1C1CC1	-	-	-	0	-	-
CCn1cc(C(=O)NCc2cccc(F)c2)c(=O)c2cc(F)c(N3CCN(C(=O)c4ccco4)CC3)cc21	0	0	35.5µM	?	23.1µM	13µM
CCOc1ccccc1NC(=O)CSc1nc2c([nH]c3ccccc32)c(=O)n1-c1ccccc1	0	0	-	-	-	-
CCOC(=O)C1=C(CN2CCN(c3ccccc3F)CC2)NC(=O)NC1c1ccc(Cl)cc1 (stereo not drawn)	0	0	0	0	-	-
C=CC[C@H](CC(=O)N(CCO)Cc1ccccc1)C(=O)N[C@H](COC(=O)[C@@H](CC=C)CC(=O)OC(C)(C)C)Cc1c[nH]c2ccccc12	?	0	22µM	13µM	?	?
COc1ccc2cc(C3CC(c4cccs4)=NN3C(C)=O)c(Cl)nc2c1 (stereo not drawn)	0	0	0	0	0	0
CCOC(=O)c1ccc(-c2ccc(/C=N/NC(=O)c3cncc(Br)c3)o2)cc1	0	0	0	-	0	0
CCCC(NCC(O)COc1ccc(-c2ccccc2)cc1)c1ccccc1 (stereo not drawn)	?	0	19µM	?	13µM	0
O=C(NCC(O)CO)c1c(I)c(C(=O)NCC(O)CO)c(I)c(N(CCO)C(=O)CO)c1I (stereo not drawn)	-	-	0	0	-	-
Cn1cc(CN2CCC(C(=O)NC(c3ccc(-c4ccccc4)cc3)c3cnccn3)CC2)c2ccccc21 (stereo not drawn)	?	11µM	0	20µM	?	5.2µM
Cc1cnc(C)c(-c2cccc3c2OC(CNC(=O)CN2C(=O)c4ccccc4C2=O)C3)n1 (stereo not drawn)	-	-	-	0	-	-
Cc1nc(CC(=O)NCC2Cc3cc(F)cc(-c4ccc(F)c(C)c4)c3O2)cs1 (stereo not drawn)	-	-	-	0	-	-
Nc1nn(-c2ccccc2)c(N)c1N=Nc1ccc2c(c1)OCO2	0	0	0	?	6.51µM	18.4µM
O=C1c2ccccc2NC(c2ccc(-c3ccc(F)cc3)o2)N1O (stereo not drawn)	0	0	?	?	-	-
CCOc1ccc(-c2nonc2NC(=O)c2oc3ccc(Br)cc3c2C)cc1	0	0	-	-	-	-
CCOc1ccc(-c2nc(SCC(=O)Nc3ccc4c(c3)OCCO4)c(-c3ccc(F)cc3)[nH]2)cc1	?	12.6µM	0	0	-	-
CN(C)c1ccc2nc3ccc(=[N+](C)C)cc-3sc2c1	10µM	7.9µM!	7.9µM!	25µM!	21µM	7.3µM
CCc1ccccc1NC(=O)Cn1nc(C)c2nn(-c3ccc(Cl)cc3)c(C)c2c1=O	0	0	-	-	-	-
CCOc1cccc2sc(N3CCN(C(=O)C(C)(C)C)CC3)nc12	0	0	-	-	-	-
Cc1ccc(C)c(C(=O)Cn2ncc(Cl)c(Cl)c2=O)c1	?	0	?	18µM	18µM	0
COC(=O)C1=CN(c2ccc(F)cc2)C(N)=C(C#N)C1c1cccc(F)c1 (stereo not drawn)	-	-	-	-	23µM	?
CCOc1ccc(C(=O)CCC(=O)N2CCN(c3ccccc3O)CC2)cc1	0	2.51µM	0	0	0	0
